Rab9 promoter act: activates the Rab9 promoter; Potency, µM (doses to about 9.22 µM), most hits filed as activators; AID 485297; 320,000 compounds, 2.8% hits; Huh7 Rab9 promoter-luciferase reporter, luminescence, 24 h; further: nearly all actives have a fitted effect of over 60% in size
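Rab9 promoter-driven luciferase in stably transfected Huh7 cells; 1500 cells/well rested 2 h, exposed to compound in DMSO for 24 h at 37 °C, 5% CO2. Luminescence read 10 min after adding luciferase reagent at ambient temperature.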
ELG1 genotox: inducers of genotoxicity in HEK293T ELG1-luciferase cells; HEK293T ELG1-luciferase reporter, luminescence, 16 h; Potency, µM (highest dose often 46 µM), most hits filed as activators; 330,000 compounds, 1.3% hits; further: nearly all actives have a fitted effect of over 60% in size
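After overnight (16 hr) compound treatment at 37 °C, ELG1-luciferase HEK293T cells were lysed with ONE-Glo; luminescence quantified 30 min later at room temperature.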
SMN2 splice enh: increases expression of the SMN2 splice variant; HEK293 SMN2-luciferase splicing reporter, luminescence, 30-36 h; AID 1458; 210,000 compounds, 2.8% hits; Potency, µM (series often up to 46.1 µM), hits mostly activators; further: nearly all actives have a fitted effect of over 55% in size
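HEK293 cells carry an SMN2 […]–luciferase reporter in which exon 7 inclusion puts luciferase in frame. Cells were plated 10-12 h before compound addition, then incubated 30-36 h at 37C. ONE-Glo luminescence was read; sodium butyrate at 4.5 mM final served as control.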
FLuc modulator: counter-screen for miR-21 project: firefly luciferase inhibitors or activators. P08659. Potency, µM (series often up to 57.5 µM), actives largely listed as inhibitors. purified FLuc, Km substrates, luminescence inhibition. AID 588342. 360,000 compounds, 6.9% hits; further: nearly all actives have a fitted effect of over 55% in size
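Purified P. pyralis luciferase, 10 nM final, with Km-level 10 uM D-luciferin and 10 uM ATP in 50 mM Tris acetate pH 7.5, 10 mM Mg acetate, 0.01% Tween-20, 0.05% BSA; 6-point qHTS titration about 60 µM downward; luminescence read.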
ELG1 repair inh: inhibitors of ELG1-dependent DNA repair in HEK293T cells | HEK293T ELG1-luciferase reporter, luminescence, 16 h; DNA damage induced by 5-fluorouridine | Potency, µM (top dose mostly 46.1 µM), hits mostly inhibitors | 330,000 compounds, 2.3% hits | AID 504467; further: nearly all actives have a fitted effect of over 55% in size
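Step one: seed 2,000 cells per well. Step two: pin-transfer compound or DMSO alongside 5-fluorouridine. Step three: incubate 16 hr, 37 °C, 5% CO2. Step four: add ONE-Glo, wait 30 min, read luminescence.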
NPC1 promoter act: NPC1 promoter activation | Huh7 NPC1 promoter luciferase reporter, 24 h | Potency, µM (highest dose often 9.22 µM), most hits filed as activators | 320,000 compounds, 2.4% hits; further: nearly all actives have a fitted effect of over 60% in size
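Readout is luciferase luminescence, reflecting NPC1 promoter activation in stably transfected Huh7 cells after 24 h compound exposure at 37 °C in reduced-serum medium with 10% FBS.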
ELG1 FLuc counter: luciferase inhibition in cell-free luciferin readout for ELG1 hits | 350 compounds, 3% hits | shares compounds with ELG1 repair inh | cell-free firefly luciferase luminescence counter-screen, ViewLux | Potency, µM (top dose mostly 46.1 µM), most hits filed as inhibitors
ELG1 Luc conf: human ELG1 repair inhibition, luciferase-tagged ELG1 confirmation | shares compounds with ELG1 repair inh | HEK293T ELG1-luciferase levels, luminescence; cells co-treated with 5-fluorouridine | Potency, µM (titrated, usually from 46.1 µM), most hits filed as inhibitors | 670 compounds, 68% hits; further: nearly all actives have a fitted effect of over 55% in size
ELG1-Luc MMS: confirmation of human ELG1 repair inhibitors, MMS stimulated; shares compounds with ELG1 repair inh; HEK293T luciferase-tagged ELG1 level, MMS stimulated; Potency, µM (top dose mostly 46.1 µM), usual class: inhibitors; 670 compounds, 53% hits; further: nearly all actives have a fitted effect of over 60% in size
ELG1 5-FU: confirmation of ELG1 repair inhibitors: viability with 5FU. shares compounds with ELG1 repair inh. cell viability with 5-FU, ELG1-dependent repair. Potency, µM (highest dose often 46.1 µM), usual class: cytotoxic. 670 tested, under 10 active. AID 624250;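 further: ELG1-luc HEK293T cells cotreated with 5-fluorouridine at 10 µM final; viability measured 16 h after compound addition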
ELG1 MMS cell: confirmation of ELG1 repair inhibitors: viability with MMS. Potency, µM (titrated, usually from 46.1 µM), actives largely listed as cytotoxic. 670 compounds, 33% hits. AID 624251. Cell viability with MMS, ELG1-dependent DNA repair. shares compounds with ELG1 repair inh;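 further: ELG1-luc HEK293T cells co-treated with 10 µM MMS; viability read 16 h after compound addition; nearly all actives have a fitted effect of over 60% in size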
Cell viab unstim: counter-screen for ELG1 repair inhibitors: unstimulated cell viability | Potency, µM (series often up to 45.9 µM), most hits filed as cytotoxic | shares compounds with ELG1 repair inh | AID 624252 | cell viability counter-screen, unstimulated, luminescence | 900 compounds, 8% hits;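 further: compound exposure lasted 16 hours before reading; nearly all actives have a fitted effect of over 55% in size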
FLuc biochem: inhibits purified firefly luciferase, counter-screen for ELG1 hits | shares compounds with ELG1 repair inh | purified firefly luciferase, luminescence counter-screen | Potency, µM (doses to about 57.5 µM), actives largely listed as inhibitors | 350 compounds, 10% hits | AID 624253
A number is an active result; . = inactive; ? = inconclusive; / = not tested or not shown. Rows were chosen to be rich in hits. Some 9.3% of all compounds tested hit in one or more screens of this group. The call rests on the fitted dose curve; in most records, active means well fitted curve in the direction sought with a large enough effect; inconclusive means small, poorly fitted or top-dose-only effect, or another doubt; inactive means no such curve, though single readings can be large; an effect the other way counts as inactive or inconclusive.

SMILES | Rab9 promoter act | ELG1 genotox | SMN2 splice enh | FLuc modulator | ELG1 repair inh | NPC1 promoter act | ELG1 FLuc counter | ELG1 Luc conf | ELG1-Luc MMS | ELG1 5-FU | ELG1 MMS cell | Cell viab unstim | FLuc biochem
Cc1cc(C(=O)COC(=O)C23CC4CC(CC(O)(C4)C2)C3)c(C)n1C | / | 8.2µM | / | / | ? | / | / | / | / | / | / | . | /
Cc1ccc(SCCNC(=O)c2ccccc2F)cc1 | . | . | / | . | . | . | / | / | / | / | / | / | /
CCOc1ccc(S(=O)(=O)N2CCC(C(=O)Nc3cc(S(C)(=O)=O)ccc3Cl)CC2)cc1 | . | . | / | . | . | . | / | / | / | / | / | / | /
COc1ccc(NC2=Nc3ccccc3N3C2=Nc2c(c(C)nn2-c2ccc(C)cc2)C3c2cccnc2)cc1 (stereo unspecified) | . | . | . | . | . | . | / | / | / | / | / | / | /
COc1ccccc1N1CCN(CC(=O)Nc2ccccc2C(=O)NC(C)c2ccccc2)CC1 (stereo unspecified) | . | . | / | . | 2.91µM | . | / | 7.91µM | . | ? | . | ? | /
CCOc1ccc(C(C(=O)NC2CCCC2)N(C(=O)c2snc(C(N)=O)c2N)c2cccc(O)c2)cc1 (stereo unspecified) | . | . | / | . | 4.6µM | . | / | 2µM | ? | ? | . | ? | /
COc1ccc(-c2nnn(CC(=O)N3CCN(c4ccccc4OC)CC3)n2)cc1OC | . | . | / | . | ? | . | / | / | / | / | / | / | /
O=C(CCc1c[nH]c2ccccc12)Nc1ncccc1O | . | . | / | . | . | . | / | / | / | / | / | / | /
CC1CCCCN1c1ncnc(N)c1[N+](=O)[O-] (stereo unspecified) | . | . | . | . | 3.26µM | ? | / | 7.05µM | 14.1µM | . | ? | . | /
CC(C)n1cnc2c(NCc3ccccc3)cc(N[C@H](C)CO)cc21 | / | . | / | / | 4.11µM | / | / | 7.91µM | 0.445µM | 15.8µM | 0.705µM | 8.88µM | /
O=C(O)c1cccc2c1C(=O)c1ccc(-c3ccc(OC(F)(F)F)cc3)cc1S2(=O)=O | / | . | / | / | ? | / | / | / | / | / | / | / | /
COc1cc2c(cc1OC)CN(c1nc(CN3CCOCC3)nc3sc4c(c13)CCCC4)CC2 | . | . | . | . | 2.9µM | . | ? | 4µM | 10µM | ? | 16µM | ? | .
C=CCn1c(C)cc(C(=O)COC(=O)c2n[nH]c(=O)c3ccccc23)c1C | / | ? | / | / | ? | / | / | / | / | / | / | . | /
COc1cc(C(=O)NC(=S)Nc2ccccc2N2CCCC2)cc(OC)c1OC | . | . | / | . | 2.6µM | . | / | 4µM | . | ? | . | ? | /
O=C(Nc1nnc(-c2ccccc2Cl)o1)c1ccc(S(=O)(=O)N2CCCCCC2)cc1 | . | . | . | . | 1µM | . | . | ? | ? | . | . | ? | .
CC(=O)Nc1ccc(SCC(=O)c2cc(C)n(Cc3cccs3)c2C)cc1 | ? | ? | . | 16.9µM | ? | . | ? | / | / | / | / | ? | 13µM
O=C(COC(=O)c1cccnc1Cl)NCCc1ccc(F)cc1 | / | . | / | / | . | / | / | / | / | / | / | / | /

Screens deposited in PubChem by National Center for Advancing Translational Sciences (NCATS).
